# Measurements published in the supplement of paper PMC7380943.
# Tested on: CLZ3 (HCA2 human fibroblast dual HR-NHEJ reporter)
# Test: HR repair efficiency (tdTomato+ cells) relative to control (log10 fold); higher = more homologous recombination
# Details: 5 µM; doxycycline 0.5 ug/mL
# 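Further: compound given one day before doxycycline, which switches on I-SceI endonuclease expression to create double-strand breaks within the integrated reporter.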
row,Compound,HR repair efficiency (log10)
1,COc1ccc(/C=C/c2cc(O)cc(O[C@@H]3O[C@H](CO)[C@@H](O)[C@H](O)[C@H]3O)c2)cc1O [Rhapontin],0.0931
2,"O=C(/C=C/c1ccc(O)c(O)c1)O[C@@H]1C[C@](OC(=O)/C=C/c2ccc(O)c(O)c2)(C(=O)O)C[C@@H](O)[C@H]1O [1,3-Di-O-Caffeoylquinic Acid]",-0.0833
3,CC(C)=CCC[C@](C)(O[C@@H]1O[C@H](CO[C@@H]2O[C@H](CO)[C@@H](O)[C@H](O)[C@H]2O)[C@@H](O)[C@H](O)[C@H]1O)[C@H]1CC[C@]2(C)[C@@H]1[C@H](O)C[C@@H]1[C@@]3(C)CC[C@H](O[C@@H]4O[C@H](CO)[C@@H](O)[C@H](O)[C@H]4O)C(C)(C)[C@@H]3CC[C@]12C [Gypenoside Xvii],0.00706
4,COc1cc2ccc(=O)oc2c(OC)c1O [Isofraxidin],-0.153
5,COc1cc2c(cc1OC)[C@@H](Cc1ccc(Oc3cc(C[C@@H]4c5cc(OC)c(OC)cc5CCN4C)ccc3O)cc1)N(C)CC2 [Dauricine],-0.294
6,CC(C)(O[C@@H]1O[C@H](CO)[C@@H](O)[C@H](O)[C@H]1O)[C@H]1Cc2cc3ccc(=O)oc3cc2O1 [Nodakenin],0.0112
7,O=C(/C=C/c1ccc(O)c(O)c1)OC1(C(=O)O)C[C@@H](O)C(O)[C@H](O)C1 (some centres not stated) [1-Caffeoylquinic Acid],0.0171
8,C[C@@H](CC[C@@]1(O)O[C@H]2C[C@H]3[C@@H]4CC[C@@H]5C[C@@H](O[C@@H]6O[C@H](CO)[C@H](O)[C@H](O)[C@H]6O[C@@H]6O[C@H](CO)[C@@H](O)[C@H](O)[C@H]6O)CC[C@]5(C)[C@H]4CC[C@]3(C)[C@H]2[C@@H]1C)CO[C@@H]1O[C@H](CO)[C@@H](O)[C@H](O)[C@H]1O [Timosaponin b- II],-0.131
9,CC1(C)[C@@H](O)CC[C@]2(C)[C@H]3C(=O)C=C4[C@@H]5C[C@@](C)(C(=O)O)CC[C@]5(C)CC[C@@]4(C)[C@]3(C)CC[C@@H]12 [Glycyrrhetinic Acid],0.158
10,COc1cc(O)c2c(=O)c(-c3ccc(O)cc3)coc2c1 [Prunusetin],-0.16
11,CC[C@H](CC[C@@H](C)[C@H]1CC[C@H]2[C@@H]3CC=C4C[C@@H](O[C@@H]5O[C@H](CO)[C@@H](O)[C@H](O)[C@H]5O)CC[C@]4(C)[C@H]3CC[C@]12C)C(C)C [Daucosterol],0.0626
12,"Oc1cc(O)c2c(c1)OC(c1ccc(O)c(O)c1)C(O)C2 (single isomer, unassigned; (+)) [(+)-Catechin]",-0.0449
